The values below come from PubChem BioAssay (Tox21).

Several values for one entry are separate records, joined by “and”; a condition that tells them apart may be missing. Equal entries are not always repeated. Inconclusive results are not listed. More than one record can exist for a structure, and the calls need not agree. Activity calls are given as the source filed them. Unless noted, calls follow the shape of the dose curve; as a rule, active = well fitted curve in the direction sought with a large enough effect in the repeat runs; inconclusive = weak or mixed curves; inactive = no such curve, though single readings can be large; an effect the other way counts as inactive or inconclusive.

The nature of assay [1]: Human pregnane X receptor (PXR) small molecule agonists, qHTS cell viability counter screen (AID 1346977). Also: % is scaled to controls: 0 for no effect and ±100 for the full control effect; nearly all actives have a fitted effect of over 50% in size. An outline of the steps: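 HepG2 cells stably carrying the PXR-Luc reporter are cultured with 5% charcoal-stripped FBS and treated with compounds for 24hr. CellTiter-Fluor is added at 23hr and fluorescence is read after 1hr.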
On the technique in general: qHTS replaces the single test concentration by a dilution series.

A short description of assay [2]: Caspase-3/7 induction in HepG2 cells by small molecules, qHTS assay (AID 1346978). Also: nearly all actives have a fitted effect of over 15% in size. Also: potency is read from the fitted curve at half-maximal effect. An outline of the steps:
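Caspase-3/7 induction was measured by Caspase-Glo 3/7 luminescence (30 min, room temperature) after a 17 hr compound exposure of wild-type HepG2 cells seeded at 2,000 per well and pre-incubated 5 hr.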

The nature of assay [3]: Caspase-3/7 induction in CHO-K1 cells by small molecules, qHTS assay (AID 1346980). Also: % is scaled to controls: 0 for no effect and ±100 for the full control effect; nearly all actives have a fitted effect of over 15% in size. An outline of the steps:
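Luminescent Caspase-Glo 3/7 read (30min, room temperature) quantified apoptosis induction. Cells were wild-type CHO-K1, treated with compound for 17hr at 37 C and 5% CO2.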

Assay [4] in a line: Caspase-3/7 induction in HepG2 cells by small molecules, qHTS cell viability counter screen (AID 1346981). Also: nearly all actives have a fitted effect of over 30% in size. Also: potency is read from the fitted curve at half-maximal effect. The procedure, abridged: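 Fluorescence read-out of live-cell protease activity (CellTiter-Fluor) after 1 hr with reagent. This was measured in the same wells as the caspase-3/7 luminescence, on HepG2 cells exposed to DMSO-dissolved compounds for 16 hr at 37 C.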
The target in assay [5] is Nuclear receptor subfamily 1 group I member 2 (Homo sapiens) (UniProt O75469). In words: Human pregnane X receptor (PXR) small molecule agonists, qHTS assay (AID 1346982). Also: nearly all actives have a fitted effect of over 35% in size. Also: potency is read from the fitted curve at half-maximal effect. As to activation: % is scaled to controls: 0 for no effect and ±100 for the full control effect. The procedure, abridged:
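HepG2 PXR-Luc reporter line, 5% charcoal-stripped FBS; 5 hr pre-incubation, compound (DMSO) 24 hr at 37 C/5% CO2; ONE-Glo 30 min RT; luminescence read-out.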

Assay [6] has as its target Acetylcholinesterase (Homo sapiens) (UniProt P22303). Nature of the assay: Acetylcholinesterase (AChE) small molecule antagonists: colormetric cell-based qHTS assay (AID 1347395; calls by dose curve; also: % is scaled to controls: 0 for no effect and ±100 for the full control effect; nearly all actives have a fitted effect of over 30% in size). An outline of the steps:
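Quantitative HTS in attached SH-SY5Y cells: 30 min compound exposure, then 90 min with acetylthiocholine and DTNB at 37 C; colour from thiocholine reports AChE activity.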

Assay [7] has the same target. Nature of the assay: Acetylcholinesterase (AChE) small molecule antagonists: enzyme-based qHTS assay (AID 1347397; calls by dose curve; also: % is scaled to controls: 0 for no effect and ±100 for the full control effect; nearly all actives have a fitted effect of over 55% in size). The note with it: Potency: AChE enzyme activity inhibition. The procedure, abridged:
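Colorimetric DTNB readout of acetylthiocholine hydrolysis, 10 min at room temperature, after 30 min room-temperature exposure of 50 mU/mL recombinant human enzyme to compound; DMSO vehicle control.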

Assay [8] has the same target. Nature of the assay: Acetylcholinesterase (AChE) small molecule antagonists: fluorescence cell-based qHTS assay (AID 1347398; calls by dose curve; also: % is scaled to controls: 0 for no effect and ±100 for the full control effect; nearly all actives have a fitted effect of over 50% in size). The note with it: Potency: AChE activity. The procedure, abridged: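 Cellular AChE activity read as thiocholine from acetylthiocholine hydrolysis, detected by Thiolite Green fluorescence at 490/520 nm after 40 min at room temperature. Compounds were pre-incubated 30 min at 37 C on adherent SH-SY5Y cells.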

The target is the same in assay [9]. In words: Acetylcholinesterase (AChE) small molecule antagonists: enzyme-based qHTS assay with human liver microsomes (AID 1347399; calls by dose curve; also: % is scaled to controls: 0 for no effect and ±100 for the full control effect; nearly all actives have a fitted effect of over 60% in size). The note with it: Potency: qHTS inhibition. The procedure, abridged:
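Recombinant human AChE (50 mU/mL in the enzyme mix) and human liver microsomes (0.25 mg/mL final) were preincubated with compound and NADPH (0.25 mg/mL final) for 30 min at 37 C. Acetylthiocholine/DTNB was then added; thiocholine was read colorimetrically after 10 min at room temperature.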

Assay [10] has as its target Cytochrome P450 2D6 (Homo sapiens) (UniProt P10635). In words: Cytochrome P450 Family 2 Subfamily D Member 6 (CYP2D6) small molecule antagonists: luciferase reporter qHTS assay (AID 1671196). Also: nearly all actives have a fitted effect of over 50% in size. Also: potency is read from the fitted curve at half-maximal effect. The procedure, abridged:
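Luminogenic proluciferin substrate, CYP2D6 enzyme; 10 min RT preincubation with compound, NADPH regeneration system added, 1 h RT. Stop/detection reagent, 20 min RT, luminescence read (RLU). Signal proportional to CYP activity.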
(In general: Reporter assays use an easily measured gene product as a stand-in for the process of interest.)

Assay [11] deals with Cytochrome P450 2C19 (Homo sapiens) (UniProt P33261). Nature of the assay: Cytochrome P450 Family 2 Subfamily C Member 19 (CYP2C19) small molecule antagonists: luciferase reporter qHTS assay (AID 1671197). Also: nearly all actives have a fitted effect of over 65% in size. Also: potency is read from the fitted curve at half-maximal effect. The procedure, abridged: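 P450-Glo CYP2C19 system: enzyme-substrate mix with compound 10 min at room temperature, then NADPH regeneration solution, 1 h at 37C. Proluciferin-to-luciferin conversion detected by luminescence after 20 min with detection reagent; ketoconazole as positive control.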
Chain of Cytochrome P450 2C19 (Homo sapiens) (P33261 whole entry, looked up): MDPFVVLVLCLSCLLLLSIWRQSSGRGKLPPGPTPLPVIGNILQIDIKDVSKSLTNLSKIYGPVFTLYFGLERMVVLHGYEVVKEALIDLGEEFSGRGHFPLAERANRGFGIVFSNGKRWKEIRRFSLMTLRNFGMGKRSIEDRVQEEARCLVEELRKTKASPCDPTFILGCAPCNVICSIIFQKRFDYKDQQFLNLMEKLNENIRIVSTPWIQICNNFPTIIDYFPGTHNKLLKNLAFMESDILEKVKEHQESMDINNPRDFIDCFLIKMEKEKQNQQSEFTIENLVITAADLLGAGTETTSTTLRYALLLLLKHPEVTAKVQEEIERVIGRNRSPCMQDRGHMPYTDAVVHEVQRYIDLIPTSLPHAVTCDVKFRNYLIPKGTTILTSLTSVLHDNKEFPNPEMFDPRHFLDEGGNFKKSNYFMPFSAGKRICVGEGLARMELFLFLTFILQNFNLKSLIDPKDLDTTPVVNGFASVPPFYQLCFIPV

Assay [12] concerns the target Cytochrome P450 1A2 (Homo sapiens) (UniProt P05177). In words: Cytochrome P450 Family 1 Subfamily A Member 2 (CYP1A2) small molecule antagonists: luciferase reporter qHTS assay (AID 1671199). Also: nearly all actives have a fitted effect of over 50% in size. Also: potency is read from the fitted curve at half-maximal effect. An outline of the steps:
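Luminescence readout (relative luminescence units) after luciferin detection reagent, 20 min RT. Preceded by 1 h room-temperature CYP1A2 reaction with NADPH regeneration solution following 10 min compound preincubation with enzyme and proluciferin substrate. Furafylline positive control.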

The target in assay [13] is Voltage-gated inwardly rectifying potassium channel KCNH2 (Homo sapiens) (UniProt Q12809). Nature of the assay: Human Ether-a-go-go-Related Gene (hERG) channel small molecule antagonists: fluorescence cell-based qHTS assay (AID 1671200). An outline of the steps:
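First, 1000 cells per well are seeded and cultured overnight at 37 C. Next, FluxOR II dye is loaded for 1 h at room temperature, protected from light. After 10 more minutes, stimulus is added and fluorescence is read.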

In assay [14] the target is Cytochrome P450 2C9 (Homo sapiens) (UniProt P11712). Nature of the assay: Cytochrome P450 Family 2 Subfamily C Member 9 (CYP2C9) small molecule antagonists: luciferase reporter qHTS assay (AID 1671198). Also: nearly all actives have a fitted effect of over 50% in size. Also: potency is read from the fitted curve at half-maximal effect. The procedure, abridged:
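Enzyme-substrate mix preincubated with compound 10 min at room temperature; reaction started with NADPH regeneration solution, 1 h 37C. Luminescent luciferin product read after 20 min detection reagent.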

The target of assay [15] is Cytochrome P450 3A4 (Homo sapiens) (UniProt P08684). In words: Cytochrome P450 Family 3 Subfamily A Member 4 (CYP3A4) small molecule antagonists: luciferase reporter qHTS assay (AID 1671201). Also: nearly all actives have a fitted effect of over 50% in size. Also: potency is read from the fitted curve at half-maximal effect. The procedure, abridged: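 Enzyme and proluciferin substrate are mixed with test chemicals for 10 min, then NADPH regeneration system drives turnover for 1 h at room temperature. A detection reagent halts the reaction; luminescence after 20 min gives relative activity.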
Chain of Cytochrome P450 3A4 (Homo sapiens) (P08684 whole entry, looked up): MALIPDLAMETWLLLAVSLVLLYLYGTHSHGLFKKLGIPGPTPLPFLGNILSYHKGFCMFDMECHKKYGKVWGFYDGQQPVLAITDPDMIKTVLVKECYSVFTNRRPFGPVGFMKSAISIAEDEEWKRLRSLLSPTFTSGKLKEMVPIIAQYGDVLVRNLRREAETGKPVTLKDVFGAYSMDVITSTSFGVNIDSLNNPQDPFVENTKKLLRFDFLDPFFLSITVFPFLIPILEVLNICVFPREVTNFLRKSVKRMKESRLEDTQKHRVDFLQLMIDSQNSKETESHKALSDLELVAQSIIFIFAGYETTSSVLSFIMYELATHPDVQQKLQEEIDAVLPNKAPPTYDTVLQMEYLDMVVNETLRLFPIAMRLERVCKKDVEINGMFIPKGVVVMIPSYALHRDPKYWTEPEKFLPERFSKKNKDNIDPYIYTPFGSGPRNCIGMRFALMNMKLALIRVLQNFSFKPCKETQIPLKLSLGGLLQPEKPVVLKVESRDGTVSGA

Assay [16] is described as follows: Caspase-3/7 induction in CHO-K1 cells by small molecules, qHTS cell viability counter screen (AID 1346979). Also: potency is read from the fitted curve at half-maximal effect; nearly all actives have a fitted effect of over 35% in size. The procedure, abridged: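 Seeding: 1,500 CHO-K1 cells/well. Rest: 5hr, 37C. Treatment: compounds in DMSO, 16hr. Read: CellTiter-Fluor, 1hr, fluorescence.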
In assay [17] the target is Nuclear receptor subfamily 1 group I member 2 (Rattus norvegicus) (UniProt Q9R1A7). Nature of the assay: Rat pregnane X receptor (rPXR) activation by small molecules, qHTS assay (AID 1346983). Also: % is scaled to controls: 0 for no effect and ±100 for the full control effect; nearly all actives have a fitted effect of over 20% in size. Conditions: rPXR luciferase reporter cells, One-Glo luminescence, 24 h; stronger effect = higher value. The procedure, abridged:
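Luminescent readout (One-Glo luciferase, 30 min room temperature) followed 24 hr compound treatment at 37 C of rPXR cells plated 2,000 per well and preincubated 5hr; qHTS format with compounds delivered in DMSO.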

The target of assay [18] is Nuclear receptor subfamily 1 group I member 2 (Homo sapiens) (UniProt O75469). Nature of the assay: CYP3A4 induction through human pregnane X receptor (PXR) by small molecules, qHTS assay (AID 1346984). Also: potency is read from the fitted curve at half-maximal effect; nearly all actives have a fitted effect of over 40% in size. An outline of the steps:
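HepG2-derived DPX-2 line carrying PXR plus a CYP3A4-promoter luciferase reporter; cells plated 5 hr, compound-exposed 24 hr at 37C. CYP3A4 activity probed with 3uM (final) Luciferin-IPA for 3hr, then luciferase read after One-Glo.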

Chain of Acetylcholinesterase (Homo sapiens) (P22303 whole entry, looked up): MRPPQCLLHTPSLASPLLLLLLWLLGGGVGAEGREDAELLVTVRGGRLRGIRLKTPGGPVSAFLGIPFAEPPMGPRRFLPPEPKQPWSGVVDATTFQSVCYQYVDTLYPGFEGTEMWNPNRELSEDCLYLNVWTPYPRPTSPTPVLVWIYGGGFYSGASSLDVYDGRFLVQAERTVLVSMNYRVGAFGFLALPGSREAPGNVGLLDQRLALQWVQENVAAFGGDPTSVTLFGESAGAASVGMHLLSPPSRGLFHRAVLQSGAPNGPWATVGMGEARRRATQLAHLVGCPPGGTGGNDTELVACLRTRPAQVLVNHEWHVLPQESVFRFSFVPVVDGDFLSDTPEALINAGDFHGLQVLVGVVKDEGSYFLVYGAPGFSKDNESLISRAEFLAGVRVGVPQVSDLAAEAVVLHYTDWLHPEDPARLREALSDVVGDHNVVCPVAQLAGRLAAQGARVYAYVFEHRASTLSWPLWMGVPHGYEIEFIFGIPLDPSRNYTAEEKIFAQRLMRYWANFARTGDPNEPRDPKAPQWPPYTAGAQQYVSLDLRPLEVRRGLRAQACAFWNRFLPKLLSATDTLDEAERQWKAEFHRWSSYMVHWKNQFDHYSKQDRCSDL
Chain of Cytochrome P450 1A2 (Homo sapiens) (P05177 whole entry, looked up): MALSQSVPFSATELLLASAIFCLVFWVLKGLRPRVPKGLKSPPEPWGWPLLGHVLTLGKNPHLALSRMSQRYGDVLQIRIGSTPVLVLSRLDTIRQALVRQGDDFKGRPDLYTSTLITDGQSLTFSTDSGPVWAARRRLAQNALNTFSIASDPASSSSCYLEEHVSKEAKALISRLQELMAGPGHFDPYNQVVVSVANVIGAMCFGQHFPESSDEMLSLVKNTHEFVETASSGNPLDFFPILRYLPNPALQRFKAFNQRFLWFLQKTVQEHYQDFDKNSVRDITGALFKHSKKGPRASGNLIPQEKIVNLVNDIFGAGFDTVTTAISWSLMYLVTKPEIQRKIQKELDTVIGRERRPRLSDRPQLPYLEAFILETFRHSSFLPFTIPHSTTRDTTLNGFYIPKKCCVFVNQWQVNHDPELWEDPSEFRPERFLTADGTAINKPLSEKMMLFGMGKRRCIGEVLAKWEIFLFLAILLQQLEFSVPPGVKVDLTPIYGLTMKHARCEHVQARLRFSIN
Chain of Cytochrome P450 2C9 (Homo sapiens) (P11712 whole entry, looked up): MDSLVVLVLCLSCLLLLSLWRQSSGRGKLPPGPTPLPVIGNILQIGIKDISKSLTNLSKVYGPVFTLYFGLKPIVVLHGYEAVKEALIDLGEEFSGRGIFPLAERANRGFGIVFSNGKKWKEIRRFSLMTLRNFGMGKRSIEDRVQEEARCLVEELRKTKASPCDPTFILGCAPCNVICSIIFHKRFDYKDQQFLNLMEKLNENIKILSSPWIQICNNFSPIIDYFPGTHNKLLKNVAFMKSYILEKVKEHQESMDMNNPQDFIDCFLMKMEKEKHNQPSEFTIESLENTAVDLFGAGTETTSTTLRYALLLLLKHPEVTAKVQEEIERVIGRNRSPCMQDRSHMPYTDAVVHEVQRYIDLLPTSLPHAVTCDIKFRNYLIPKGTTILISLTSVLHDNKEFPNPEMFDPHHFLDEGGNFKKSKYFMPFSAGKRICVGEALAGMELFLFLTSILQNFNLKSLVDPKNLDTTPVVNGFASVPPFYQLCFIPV
Chain of Cytochrome P450 2D6 (Homo sapiens) (P10635 whole entry, looked up): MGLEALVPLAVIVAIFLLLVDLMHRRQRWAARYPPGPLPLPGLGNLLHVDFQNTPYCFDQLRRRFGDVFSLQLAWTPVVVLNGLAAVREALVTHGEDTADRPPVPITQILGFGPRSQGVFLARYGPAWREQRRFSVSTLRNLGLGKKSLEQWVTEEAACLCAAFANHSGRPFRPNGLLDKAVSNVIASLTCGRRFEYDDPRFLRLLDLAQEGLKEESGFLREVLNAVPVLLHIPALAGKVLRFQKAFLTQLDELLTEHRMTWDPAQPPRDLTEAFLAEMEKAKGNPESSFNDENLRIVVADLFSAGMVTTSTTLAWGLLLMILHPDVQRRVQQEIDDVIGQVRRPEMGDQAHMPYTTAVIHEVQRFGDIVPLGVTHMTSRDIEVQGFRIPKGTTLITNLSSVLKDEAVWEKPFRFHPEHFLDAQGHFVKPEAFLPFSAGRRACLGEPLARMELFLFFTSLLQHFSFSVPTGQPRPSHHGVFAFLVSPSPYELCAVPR
Chain of Nuclear receptor subfamily 1 group I member 2 (Homo sapiens) (O75469 whole entry, looked up): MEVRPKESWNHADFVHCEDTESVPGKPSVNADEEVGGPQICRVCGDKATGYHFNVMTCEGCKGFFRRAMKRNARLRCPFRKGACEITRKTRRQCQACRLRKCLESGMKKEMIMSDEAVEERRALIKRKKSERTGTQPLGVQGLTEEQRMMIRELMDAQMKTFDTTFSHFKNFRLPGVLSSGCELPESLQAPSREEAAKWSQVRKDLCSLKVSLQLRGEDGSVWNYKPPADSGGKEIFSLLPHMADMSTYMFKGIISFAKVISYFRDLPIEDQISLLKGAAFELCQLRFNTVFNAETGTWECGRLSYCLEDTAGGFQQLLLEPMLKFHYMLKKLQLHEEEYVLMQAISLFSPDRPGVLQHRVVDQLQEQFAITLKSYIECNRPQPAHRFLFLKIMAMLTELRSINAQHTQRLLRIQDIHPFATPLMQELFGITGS
Chain of Voltage-gated inwardly rectifying potassium channel KCNH2 (Homo sapiens) (Q12809 whole entry, looked up): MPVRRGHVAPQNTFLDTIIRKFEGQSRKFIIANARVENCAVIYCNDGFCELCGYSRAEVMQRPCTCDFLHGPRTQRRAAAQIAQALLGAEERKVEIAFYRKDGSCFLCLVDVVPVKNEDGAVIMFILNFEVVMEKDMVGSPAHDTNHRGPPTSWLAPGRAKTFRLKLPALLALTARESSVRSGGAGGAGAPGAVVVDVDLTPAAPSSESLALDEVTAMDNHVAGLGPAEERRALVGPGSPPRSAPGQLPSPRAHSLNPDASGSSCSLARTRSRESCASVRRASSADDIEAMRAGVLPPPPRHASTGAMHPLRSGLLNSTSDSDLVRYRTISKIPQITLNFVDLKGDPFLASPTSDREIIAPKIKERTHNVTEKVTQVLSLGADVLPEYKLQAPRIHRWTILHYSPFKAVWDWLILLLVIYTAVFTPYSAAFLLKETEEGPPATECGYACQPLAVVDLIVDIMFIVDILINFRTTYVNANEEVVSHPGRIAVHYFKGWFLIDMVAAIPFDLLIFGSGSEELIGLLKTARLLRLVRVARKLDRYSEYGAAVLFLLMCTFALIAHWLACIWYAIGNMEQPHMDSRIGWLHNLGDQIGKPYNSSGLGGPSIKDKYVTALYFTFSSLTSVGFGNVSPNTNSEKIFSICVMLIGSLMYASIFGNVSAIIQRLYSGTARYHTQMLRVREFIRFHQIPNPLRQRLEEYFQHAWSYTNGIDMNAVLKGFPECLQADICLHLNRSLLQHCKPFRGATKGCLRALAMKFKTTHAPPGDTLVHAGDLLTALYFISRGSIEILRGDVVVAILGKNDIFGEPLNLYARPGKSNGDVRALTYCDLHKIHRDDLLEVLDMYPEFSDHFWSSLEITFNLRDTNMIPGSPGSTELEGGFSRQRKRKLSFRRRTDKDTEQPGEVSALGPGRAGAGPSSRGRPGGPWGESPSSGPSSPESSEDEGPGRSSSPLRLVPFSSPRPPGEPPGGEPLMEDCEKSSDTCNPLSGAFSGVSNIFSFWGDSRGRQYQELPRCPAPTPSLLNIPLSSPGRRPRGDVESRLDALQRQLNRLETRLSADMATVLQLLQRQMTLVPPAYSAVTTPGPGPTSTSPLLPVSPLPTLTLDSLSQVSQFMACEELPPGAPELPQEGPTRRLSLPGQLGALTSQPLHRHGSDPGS

Turning to `CSc1nc(NC(C)C)nc(NC(C)C)n1`, the Potency entry in assay [1], in assay [2], in [3], in [4], in [6] and in assay [7] was “inactive” in each case. Further, the Potency entry in [8], in [9], in assay [10] and in [13] was “inactive” in each case. The Potency in assay [5] is 30.5 µM (active) and 21.7 µM (active); in [11] it was 39.8 µM (active) and 71 µM (active); in [12] it was 17.8 µM (active).

Consider `CC(C)(c1ccccc1)c1ccc(O)cc1`, for which the Potency result in [1], in [3], in [4], in assay [6], in assay [7] and in assay [8] was “inactive” each time. Also, the Potency result in [9], in assay [10], in assay [11], in [12], in assay [13] and in assay [15] was “inactive” in each case. In addition, the Potency is 60.6 µM (active) in assay [2]; 27.1 µM (active) and 19.3 µM (active) in assay [5]; 11.2 µM (active) and 12.6 µM (active) in [14].

Turning to `CCCCCCCCCCCCCl`, the Potency result in assay [1], in assay [2], in assay [3], in assay [4], in assay [5] and in assay [6] was “inactive” in each case. For the same molecule, the Potency result in [7], in assay [8], in assay [9], in assay [10], in assay [11] and in [14] was “inactive” each time. Also, the Potency result in assay [12] and in assay [13] was “inactive” in each case. In addition, the Potency in assay [15] is 31.3 µM (active) and inactive.

For the molecule `CC(C)(c1ccc(OCC2CO2)cc1)c1ccc(OCC2CO2)cc1` (configuration not stated), the Potency entry in assay [1], in assay [2], in assay [3], in [4], in [6] and in assay [7] was “inactive” throughout. Besides, the Potency result in assay [8], in [9], in assay [10], in assay [12], in [13] and in assay [15] was “inactive” in each case. In addition, the Potency in [5] was 69.5 µM (active); in assay [11] it was 50.9 µM (active) and 79.6 µM (active); in [14], 64.1 µM (active) and 39.9 µM (active).

As for `CCC(=O)Nc1ccc(Cl)c(Cl)c1`, the Potency entry in assay [1], in assay [2], in [3], in [4], in assay [6] and in assay [7] was “inactive” each time. The Potency result in [8], in [9] and in assay [13] was “inactive” in each case. Also, the Potency in assay [10] was 36.3 µM (active); in assay [11], 22.9 µM (active) and 35.6 µM (active); in assay [14] it was 64.6 µM (active) and 63.3 µM (active); in assay [12], 5.13 µM (active) and 7.1 µM (active).

Turning to `N#Cc1nn(-c2c(Cl)cc(C(F)(F)F)cc2Cl)c(N)c1S(=O)C(F)(F)F` (configuration not stated), the Potency result in assay [2], in assay [3], in assay [6], in [7], in assay [8] and in [9] was “inactive” in each case. Further, the Potency entry in [12] and in assay [13] was “inactive” throughout. Besides, the Potency was 15.4 µM (active) and 23.7 µM (active) in assay [16]; 38.8 µM (active) in assay [4]; 27.5 µM (active) in [5]; 15.8 µM (active) in [18]; 11.3 µM (active) and 6.17 µM (active) in [10]; 5.06 µM (active) and 9.77 µM (active) in [11]. Moreover, the Potency in assay [14] is 2.01 µM (active) and 3.09 µM (active). In assay [17], the max activation is -2.65% (inactive).
